BCR signal inh: inhibitors of chronic active B-cell receptor signaling. ABC-DLBCL IkBa-CBG/CBR reporter, luminescence ratio, 4 h. Potency, µM (series often up to 46.1 µM), most hits filed as inhibitors. 0.05% of 340,000 active. AID 493014; active means well fitted inhibition curve with a large enough effect in the signal ratio, with a control signal flat, not every such curve was filed as active; inconclusive means small, poorly fitted or top-dose-only effect, or effect the other way, or a change in a side signal; the % refers to the signal ratio
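TMD8 human ABC-DLBCL cells with doxycycline-inducible IκBα–green luciferase fusion and unfused red luciferase, in 0.5% FBS medium; compounds up to 46 uM, 4 h at 37C. Green/red luminescence ratio, filter-overlap corrected, fitted to concentration-response curves.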
a7 integrin act: integrin-mediated muscular dystrophy alleviation activation | alpha7betagal myoblasts, beta-gal FDG fluorescence, 48 h | Potency, µM (top dose mostly 38.3 µM), hits mostly activators | 0.064% of 350,000 active; further: nearly all actives have a fitted effect of over 60% in size
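Alpha7betagal+/- myoblasts (passage 13) were plated 16-24 hr, then exposed to compounds (1:260 dilution of DMSO stock) for 48 hours at 37C. After MPER lysis, β-galactosidase reporter activity was read as FDG fluorescence (ex 480/em 540) after 30 minutes.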
uPA generation: cell surface uPA generation inhibition. 0.31% of 330,000 active. Potency, µM (titrated, usually from 38.3 µM), most hits filed as inhibitors. cell surface uPA generation assay, qHTS; active means well fitted inhibition curve with a large enough effect; inconclusive means small, poorly fitted or top-dose-only effect; inactive means no such curve, though single readings can be large or run the other way; tested in mouse RAW 264.7 cells; further: nearly all actives have a fitted effect of over 55% in size
VP16 counter: inhibits Gal4-VP16 luciferase reporter, ROR gamma counter-screen | Potency, µM (titrated, usually from 53.6 µM), usual class: inhibitors | 3.5% of 310,000 active | AID 2546 | Drosophila S2 Gal4-VP16 UAS-luciferase, luminescence, 20 h;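 further: Gal4-VP16 expression switched on by copper sulfate through the metallothionein promoter; nearly all actives have a fitted effect of over 50% in size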
Mito fusion yeast: inhibitors of mitochondrial division or activators of mitochondrial fusion; AID 485298; S. cerevisiae fusion-defective mutant growth rescue, CellTiterGlo 48 h; Potency, µM (doses to about 46.1 µM), actives largely listed as activators; 0.23% of 320,000 active; further: nearly all actives have a fitted effect of over 45% in size
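Growth-rescue viability read-out: after 48 h at the non-permissive 37C in glycerol/ethanol YPEG, yeast mitochondrial fusion mutants are measured by CellTiterGlo luminescence; compounds (23 nl pinned per well) restoring growth score as division inhibitors or fusion activators.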
RORg inh: inhibitors of mouse ROR gamma transcriptional activity; Drosophila S2 Gal4-RORgamma UAS-luciferase reporter, 20 h; AID 2551; Potency, µM (highest dose often 53.6 µM), actives largely listed as inhibitors; 5.4% of 310,000 active; further: nearly all actives have a fitted effect of over 60% in size
Target sequence (P51450 whole entry, looked up, the tested form may be a part): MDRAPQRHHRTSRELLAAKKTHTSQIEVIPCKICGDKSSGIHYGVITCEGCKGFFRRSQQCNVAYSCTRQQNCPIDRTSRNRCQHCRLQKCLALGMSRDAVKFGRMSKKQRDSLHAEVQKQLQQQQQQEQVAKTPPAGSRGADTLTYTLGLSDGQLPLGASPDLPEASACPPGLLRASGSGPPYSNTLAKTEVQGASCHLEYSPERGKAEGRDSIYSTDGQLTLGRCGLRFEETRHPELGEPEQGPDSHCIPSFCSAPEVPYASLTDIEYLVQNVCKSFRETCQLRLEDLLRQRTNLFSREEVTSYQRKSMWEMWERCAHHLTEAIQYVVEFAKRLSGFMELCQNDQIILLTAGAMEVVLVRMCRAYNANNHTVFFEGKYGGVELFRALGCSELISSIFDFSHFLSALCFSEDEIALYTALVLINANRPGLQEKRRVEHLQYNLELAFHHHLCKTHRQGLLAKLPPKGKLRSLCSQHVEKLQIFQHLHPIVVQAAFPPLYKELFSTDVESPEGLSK
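Stably transfected Drosophila Schneider cells are the test system, with ROR gamma fused to Gal4 and luciferase under UAS control; luminescence is read after 20 hr of 700 uM copper sulfate induction at ambient temperature.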
Numbers stand for hits; i = inactive; ? = inconclusive; nt = no result shown; [ ] = another dose, or the depositor's remark. A selection: hits, their analogues and other compounds. The true share with any hit is near 5.5%. Unless noted, the call rests on the fitted dose curve; in most records, active means well fitted curve in the direction sought with a large enough effect; inconclusive means small, poorly fitted or top-dose-only effect, or another doubt; inactive means no such curve, though single readings can be large; an effect the other way counts as inactive or inconclusive.

SMILES | BCR signal inh | a7 integrin act | uPA generation | VP16 counter | Mito fusion yeast | RORg inh
O=S1(=O)N=C(N/N=C/c2ccc(Br)o2)c2ccccc21 | i | i | i | 14µM | i | 6.3µM
O=C(CCCN1C(=O)/C(=C/c2ccc(F)cc2)SC1=S)NC1CCS(=O)(=O)C1 (stereo not given) | ? | i | i | 17.8µM | i | 3.98µM
CC(=O)N(C(C)=O)c1ncnc2c1c(-c1ccc(Cl)cc1)nn2C(C)(C)C | i | i | nt | i | i | 11.2µM
O=C(N/N=C/c1c(O)ccc2ccccc12)c1ccc(Br)o1 | i | i | i | 2.8µM | i | 3.2µM
Cn1c(-c2ccccc2)c(/C=N/NC(=O)c2ccc(O)cc2)c2ccccc21 | ? | i | 3.5µM | i | i | i
NNC(=O)c1ccc(-c2cccc([N+](=O)[O-])c2)o1 | i | i | i | i | i | i
CCCCNC(=S)NC(=O)c1ccccc1Br | ? | i | i | 11µM | i | 7.9µM
Oc1ccccc1/C=N/NC(=S)NC1CC2CC1C1C=CCC21 (stereo not given) | i | i | i | 11.2µM | i | 8.91µM
COc1ccc2nc(NC(C)=O)sc2c1 | i | i | i | i | i | i
Cc1nn(-c2ccccc2)c(Cl)c1/C=N/NC(=O)c1ccco1 | ? | i | i | i | i | i
COc1ccc(NC(=S)c2ccc3ccccc3n2)cc1 | ? | i | i | 12.6µM | i | 3.98µM
CC(=O)c1ccc(NC(=O)c2ccc([N+](=O)[O-])o2)cc1 | ? | i | ? | 13µM | i | 6.3µM
Cn1ccnc1Sc1cc(NCCCO)c([N+](=O)[O-])c2nonc12 | ? | i | i | 11µM | i | 1.3µM
CC(NC(=S)Nc1ccc(F)cc1)C(c1cccs1)N1CCOCC1 (stereo not given) | i | i | i | ? | i | 3.98µM
Cc1ccnc(NC(c2ccccc2)c2ccc3cccnc3c2O)c1 (stereo not given) | nt | i | i | nt | nt | nt
CC1(C)N([O-])c2cc([N+](=O)[O-])ccc2[N+]1=O | i | i | i | ? | i | 20µM
Cc1cc(C(=O)COC(=O)c2ccc[nH]c2=O)c(C)n1-c1ccccc1 | i | i | i | 0.447µM | i | 12.6µM
Cc1ccc(N(C)S(=O)(=O)c2cccc(C(=O)Nc3nnc(C4CC4)s3)c2)cc1 | i | i | i | i | i | 11.2µM
COc1ccc(/C=N/NC(=O)c2nc(Cl)c(Cl)c(N)c2Cl)cc1COc1ccccc1F | ? | i[1.53 µM] | i | i | i | i
CCCC[C@@H]1C[C@H]1C(NC(=O)c1ccccc1)c1ccc(-c2ccccc2)cc1 (stereo not given in full) | nt | nt | nt | i | nt | i
COc1cccc(Nc2ncc3ncc(=O)n(C[C@H]4CCCO4)c3n2)c1 | nt | nt | nt | 11.2µM | nt | i
COc1ccc(/C=C2\SC(=S)N(CCCC(=O)N3CCCCC3CCO)C2=O)cc1 (stereo not given) | ? | i | i | 3.55µM | i | 2.24µM
Cc1cc(CC(C)C)n(-c2nc3ccccc3c(=O)n2OCc2ccccc2)n1 | ? | i | i | ? | i | 1.6µM
Cc1cc(CC(C)CC(C)(C)C)n(O)c(=O)c1 (stereo not given) | nt | nt | nt | 3.16µM | nt | 1.12µM
O=C(COC(=O)c1ccc(S(=O)(=O)N2CCCCCC2)cc1)NCc1ccc(Cl)cc1 | ? | i | i | nt | i | nt
SMILES | BCR signal inh | a7 integrin act | uPA generation | VP16 counter | Mito fusion yeast | RORg inh
C[C@]12CCC(=O)C=C1CCC1C2C(O)C[C@]2(C)C1CC[C@]2(O)C(=O)CO (stereo not given in full) | nt | nt | nt | i | nt | i
O=C(Nc1nc2ccccc2[nH]1)c1ccc(Br)o1 | ? | i | i | ? | i | 7.08µM
S=C(NC1CCCCC1)NN1CCCCCC1 | nt | i | i | nt | nt | nt
CC(C)Cn1c(-c2cccs2)nc2ccccc21 | i | i | i | ? | i | i
COc1ccc(CNC(=O)Cn2nc(-c3ccc4c(c3)OCCO4)ccc2=O)cc1 | ? | i | nt | i | i | i
CCOC(=O)N1CCN(c2ccc(C(=O)c3ccccc3)cc2F)CC1 | ? | i | i | i | i | ?
O=C(Nc1nc(-c2ccccn2)cs1)c1ccccc1-n1cnnn1 | ? | i | i | i | i | 5.01µM
NC(=O)c1cc(Cc2ccccc2)sc1NC(=O)c1ccco1 | i | i[7.66 µM] | nt | ? | 15.8µM | ?
Clc1ccc2c(c1)C(C1=NCCN1)c1ccccc1CS2 (stereo not given) | i | i | i | i | i | i
COc1ccc2[nH]c(C)c(CCN(Cc3cccs3)C(=S)Nc3cccc(F)c3)c2c1 | i | i | ? | ? | ? | 1.58µM
COC(=O)c1cnn(-c2nc(OC)cc(OC)n2)c1C | i | i | i | i | i | i
COC(c1ccccc1Br)C(C)/C=C/CCO (stereo not given) | nt | nt | nt | i[10 µM] | nt | i[10 µM]
C=CCN(CC=C)C(=O)CN1C(=O)NC(Cc2c[nH]c3ccccc23)C1=O (stereo not given) | ? | i | i | i | i | i
COc1ccc(Cc2nnc(NC(=O)c3c(-c4ccccc4)noc3C)s2)cc1OC | i | nt | nt | i | i | ?
CCOc1ccc2nc(N/C(N)=N/C(=S)Nc3ccc(OC)cc3)nc(C)c2c1 | i | i | i | ? | i | 1.58µM
COc1cc(OC)cc(C(=O)NC(=S)Nc2ccc(N3CCCC3)cc2)c1 | ? | i | i | ? | i | 3.2µM
CC(C)c1ccc(/C=C2\SC(=O)N(CC(=O)NC3CCS(=O)(=O)C3)C2=O)cc1 (stereo not given) | ? | i | ? | 7.08µM | i | ?
COc1ccc(N2C(=O)CC(Sc3nc(C)cc(C)n3)C2=O)cc1OC (stereo not given) | i | i | i | ? | i | i[1.91 µM]
CCOc1cccc(/C=N/Nc2ccc(S(=O)(=O)N(CC)CC)cn2)c1O | ? | i | i | 3.2µM | i | 1µM

High-throughput results: PubChem, National Center for Advancing Translational Sciences (NCATS)
